Bioassay records deposited in PubChem by Broad Institute.
The list is a sample of the results.
aSyn UTR act = Activators via SNCA 5'UTR binding, MLPCN. alpha-synuclein 5'UTR reporter, activators screen. activity score, % (tested at 7.5 µM), hits read low. 300,000 compounds, 7.1% hits. AID 1814; in the data active = activity score below about -60%
* hit, by the source's call.

SMILES	aSyn UTR act
CCOC(=O)c1ccc(N/C=C/C(=O)C(C)(C)C)cc1	-137.5*
COc1ccc(CN(C(=O)c2cc3ccccc3oc2=O)C2CCS(=O)(=O)C2)cc1OC (stereo not given)	-114.8*
CCCn1nc2cc(C(=O)NCCc3cccs3)ccc2c1OCC	-76.1*
CNC(=O)c1sc(-c2ccc(Cl)cc2)nc1C	-187.3*
Cc1ccc(C(=O)Nc2ccccc2C(N)=O)o1	-78.1*
Cc1ccc(Nc2nc(N)nc(CSc3nccn3C)n2)c(C)c1	-101.2*
COC(=O)c1ccc(NC(=O)c2ccccc2SC)cc1	-66.8*
C=CCn1c(O)c(C=Nc2ccccc2)sc1=S	-106.8*
O=C(N/N=C/c1ccc([N+](=O)[O-])o1)c1cc2ccccc2o1	65.8
Cn1c(-c2ccc(Cl)cc2)cnc1N	-126.4*
O=C(N/N=C/c1cc(Br)ccc1O)C(=O)Nc1ccccc1OC(F)(F)C(F)F	82.2
Cc1c(Cl)cccc1N=Cc1ccc([N+](=O)[O-])s1	-89.0*
Cn1c(NC(=O)/C=C/c2ccccc2)cc(=O)n(C)c1=O	-253.1*
CCOc1ccc(NC(=O)C(c2ccccn2)N(C(=O)CCl)c2ccc(F)cc2)cc1 (stereo not given)	-71.4*
CCOC(=O)c1ccc2nc(NC(=O)c3cccs3)sc2c1	-105.1*
S=C(NCCc1ccccc1)NCCc1ccccc1	-214.8*
O=[N+]([O-])c1ccc(/C=C/c2ccncc2)cc1	-70.8*
CCN1CCN(c2ccc(NC(=O)c3ccc([N+](=O)[O-])o3)cc2Cl)CC1	126.2
O=C(CCN1C(=O)/C(=C/c2ccccc2)SC1=S)N1CCCCCC1	-62.4*
COc1cc(OC)cc(-c2nc(-c3cccs3)no2)c1	-139.3*
Oc1ccc(Nc2nc3ccccc3nc2Nc2ccc(O)cc2)cc1	108.4
O=C(NCCc1ccccc1)Nc1ccc(Cl)cc1	-178.1*
CN(Cc1ccsc1)C(=O)Cn1cc(Br)ccc1=O	-97.4*
CC(C)(C)c1ccc(-c2cc(C(=O)NNC(=O)Nc3ccccc3)c3ccccc3n2)cc1	-124.0*
Cc1ccc(OC(=O)NC2CCS(=O)(=O)C2)cc1C (stereo not given)	-122.3*
SMILES	aSyn UTR act
COc1ccc(NC(=O)c2c(Cl)nc3ccccn23)cc1	-142.4*
COc1cccc(NC(=O)c2ccc(-c3ccccc3[N+](=O)[O-])o2)c1	-99.8*
CC#CCCCC(=O)Nc1ccccc1C(=O)O	-75.3*
Cc1ccc2ccc(C3C(=O)c4ccccc4C3=O)nc2c1	-145.7*
COc1cccc(C(=O)Nc2nnc(-c3ccccc3)s2)c1	-223.6*
O=c1c(O)c(-c2cccs2)oc2ccc(Cl)cc12	-74.9*
O=C(Nc1ccc2c(c1)OCCO2)c1ccco1	-68.0*
COc1ccc(-c2nc(C3CCCCC3)no2)cc1OC	-162.2*
Cc1nnc(NC(=O)c2ccc(Br)cc2)s1	-96.2*
Cc1ccc(C2CN=NC23CCc2ccccc2C3=O)cc1 (stereo not given)	-79.6*
COc1cc(/C=N/NC(=O)c2ccncc2)ccc1OCC(=O)Nc1ccc(C)c(C)c1	-75.6*
COc1ccc(-c2nc(C#N)c(NCCc3ccccc3)o2)cc1OC	-142.4*
Cc1ccc(O)c(C(=O)/C=C/c2ccc3c(c2)OCCO3)c1	-82.4*
Cc1cc(NCc2ccccc2)n2ncc(-c3ccccc3)c2n1	-71.5*
O=C(Nc1ccc2c(c1)OCO2)c1ccc(COc2ccc3c(c2)CCC3)o1	-76.1*
O=C(Cc1ccccc1)NC(=S)Nc1ccc2oc(-c3ccccc3F)nc2c1	-187.2*
COc1ccc(NC(=S)c2ccccc2)cc1	-147.7*
Cc1cc(C)n(-c2ncc(-c3ccccc3)nn2)n1	-68.5*
COc1ccccc1-n1c(C)cc(/C=C2\C(=N)N3N=C(CC(=O)N4CCOCC4)SC3=NC2=O)c1C	-71.6*
Fc1ccc(Nc2ccnc(Nc3ccc(F)cc3)n2)cc1	-93.5*
C=CCn1c(O)c(N=NC(=S)Nc2ccc(OC)c(Cl)c2)c2ccccc21	60.8
COc1ccc(-c2nc(-c3ccc(NC(=O)c4ccncc4)cc3)no2)cc1OC	-155.0*
Cc1occc1C(=O)NC1CCCCCCC1	-77.4*
COCCNC(=O)CSc1nc2ccc(N3CCOCC3)cc2c(=O)n1Cc1ccc(OC)cc1	-79.9*
Cc1nn2c(N)c(-c3ccccc3)cnc2c1-c1ccccc1	-131.2*
SMILES	aSyn UTR act
COc1cccc(-c2cc(C(=O)NC3CCCCC3)no2)c1	-201.5*
C=C(C)CNC(=S)N/N=C/c1ccc(N2CCOCC2)cc1	-64.3*
O=C(N/N=C/c1ccc([N+](=O)[O-])cc1)c1[nH]ncc1Br	-68.0*
CCOc1ccccc1C(=O)N1CCN(c2cccc(Cl)c2)CC1	95.1
Cc1occc1C(=O)N/N=C/c1ccccn1	-84.1*
COC(=O)/C(=C\C(=O)c1ccccc1)Nc1ccc(OC)cc1	-93.0*
C/C(=N\NC(=O)c1cc(-c2ccc(C)s2)[nH]n1)c1ccco1	-167.9*
COc1ccc(NC(=S)NC(=O)c2ccc(Br)o2)cc1	-106.9*
CC(C)(C)NC(=O)NCCc1ccccc1	-95.5*
CN(C)/C=N/c1ncnc2c1cnn2-c1ccc(C(F)(F)F)cn1	-83.9*
CC(C)(C)SCCNC(=O)/C=C/c1ccccc1	-113.0*
COc1ccc(CNc2ccc(Br)cc2)cc1	-111.9*
O=C(Nc1nccs1)c1ccc(N2C(=O)[C@@H]3[C@H](C2=O)[C@H]2C=C[C@@H]3C2)cc1	-147.3*
O=C1CC(/C=C/c2ccccc2)=Nc2ccccc2N1	-252.2*
CC(=O)c1sc(NC(=O)C2COc3ccccc3O2)nc1C (stereo not given)	61.8
O=C(CSc1nc2ccccc2[nH]1)c1ccc2c(c1)OCO2	-139.9*
O=C(N/N=C/c1ccc(-n2ccnc2)cc1)c1cccs1	-77.9*
COc1ccc(-c2noc(-c3cccnc3)n2)cc1OC	-158.6*
COc1ccc(CCNC(=O)c2ccc3c(c2)OCCO3)cc1	-135.3*
COc1ccc(/C=C/c2nc(-c3ccccc3O)n[nH]2)cc1OC	-131.9*
COc1ccc(/C=N/Nc2ccccn2)c(OC)c1OC	-92.1*
CC1=NN(C(N)=S)C(=O)C1N=Nc1ccc(Cl)cc1 (stereo not given)	-143.2*
Cc1nn(-c2cccc([N+](=O)[O-])c2)c(N)c1-c1ccccc1	-83.3*
CCCc1cc2c(=O)c(-c3ccccn3)coc2cc1OC	-157.6*
O=C(CSc1ncccc1-c1nc2ccccc2[nH]1)Nc1ccc2c(c1)OCCO2	-71.1*
SMILES	aSyn UTR act
COc1ccccc1-c1ccc(SCc2ccccc2)nn1	-139.5*
COc1ccc(N/C(C)=C/C(=O)c2ccccc2)cc1	-150.9*
O=C(Nc1ccc(F)cc1)Nc1ccc2ccccc2n1	-105.6*
COCc1cc(C)nc(SCC(=O)Nc2nc(C)cs2)c1C#N	55.1
C/C(=N\NC(=O)c1cccs1)C(C)(C)C	-93.8*
Cn1c(NC(=O)CCc2ccccc2)cc(=O)n(C)c1=O	-186.0*
O=C(NCc1ccco1)c1cc(-c2cccs2)on1	-297.4*
CC(=O)c1ccc(NC(=S)N2CCCC(CO)C2)cc1 (stereo not given)	-82.3*
c1cc2c(cc1Nc1nc(-c3ccc4c(c3)OCO4)cs1)OCCO2	-88.9*
O=C(Nc1ccc(Cl)cc1)Nc1cccc2nsnc12	-125.8*
CCc1ccc2nc(N(CCCN(C)C)C(=O)c3ccc(S(=O)(=O)N(C)C4CCCCC4)cc3)sc2c1	55.0
N#C/C(=N\Nc1ccccc1)C(=N)N1CCCCC1	-77.7*
O=C(c1cc2ccccc2oc1=O)N(Cc1ccccc1F)C1CCS(=O)(=O)C1 (stereo not given)	-95.4*
COc1ccc2oc(C(=O)NC3CCCCC3)c(C)c2c1	-99.0*
CCOc1ccc(OCc2ccc(C(=O)N3CCCC(C)C3)cc2)cc1 (stereo not given)	-63.0*
CN1CCN(/N=C/c2ccc(-c3ccccc3)cc2)CC1	-133.2*
